# Test results reported in PubChem BioAssay (NCI).
# This is part of a sample that, as a whole, favours compounds with a hit. Of some 83,000 tested, about 20% had one in any assay.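 Results are percent growth after 48 hours of single-concentration exposure. 100 means growth as in untreated cells, lower positive values show inhibition; negative values down to -100 show cell death.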 The source made the active and inactive calls. How the source made its calls: active means growth percent below 10; inactive means the rest.
# Legend:
# Test in all cases: NCI-60 one-dose screen, 48 h (100 = growth as untreated, 0 = no growth, -100 = all killed)
# Conditions in all cases: 10 µM unless noted
# DU-145 prostate = test system: DU-145 prostate
# K-562 leukemia = test system: K-562 leukemia
# MALME-3M melanoma = test system: MALME-3M melanoma
# MDA-MB-231 breast = test system: MDA-MB-231 breast
# RXF 393 renal = test system: RXF 393 renal
# SF-268 CNS = test system: SF-268 CNS
# SF-295 CNS = test system: SF-295 CNS
# SF-539 CNS = test system: SF-539 CNS
# UACC-257 melanoma = test system: UACC-257 melanoma
# M14 melanoma = test system: M14 melanoma
Structure (SMILES),growth (DU-145 prostate),growth (K-562 leukemia),growth (MALME-3M melanoma),growth (MDA-MB-231 breast),growth (RXF 393 renal),growth (SF-268 CNS),growth (SF-295 CNS),growth (SF-539 CNS),growth (UACC-257 melanoma),growth (M14 melanoma)
COc1ccccc1/C(C)=N/NC(=O)CSc1nc2ccccc2c(=O)n1Cc1ccc(S(N)(=O)=O)cc1,108% (inactive),98.2% (inactive),103% (inactive),96.6% (inactive),95.9% (inactive),89.2% (inactive),93.9% (inactive),94.4% (inactive),95.4% (inactive),108% (inactive)
COc1ccc(NC(=O)c2cc(NCc3cc(O)ccc3O)ccc2O)cc1,97.4% (inactive),73.1% (inactive),108% (inactive),79.1% (inactive),91.2% (inactive),80.8% (inactive),115% (inactive),86.8% (inactive),76.3% (inactive),95.1% (inactive)
COc1cc(-c2csc(NC(=O)c3cc(F)cc(C(F)(F)F)c3)n2)cc(OC)c1OC,14.6% (inactive),8.12% (active),40.3% (inactive),56.5% (inactive),11.8% (inactive),42.4% (inactive),38.1% (inactive),26.8% (inactive),58.6% (inactive),23.6% (inactive)
Nc1c(C(=O)Nc2cccc3cnccc23)sc2nc3c(cc12)C(=O)CCC3,103% (inactive),46.3% (inactive),88.3% (inactive),83.4% (inactive),92.2% (inactive),96.4% (inactive),74.9% (inactive),93.6% (inactive),95.6% (inactive),74.6% (inactive)
CN(C)CCn1c2ccc(Br)cc2c2nc3ccccc3nc21,27% (inactive),12.1% (inactive),51.3% (inactive),30.3% (inactive),39.4% (inactive),43.1% (inactive),26.8% (inactive),27.3% (inactive),46% (inactive),30% (inactive)
CNC(=O)c1cncc(Cn2nc(C)c(NC(=O)c3ccc(COc4ccc(C(F)(F)F)cc4C)cc3)c2C)c1,67% (inactive),37% (inactive),73.8% (inactive),78.2% (inactive),83.7% (inactive),70.8% (inactive),40.4% (inactive),80.7% (inactive),18.4% (inactive),73.3% (inactive)
C=C1C(=O)O[C@H]2[C@H]1CC/C(COC(=O)NCc1c[nH]c3ccc(Cl)cc13)=C\CC[C@@]1(C)O[C@@H]21,-72.2% (active),0.207% (active),-57.1% (active),-70.4% (active),-92.5% (active),-3.81% (active),63.8% (inactive),-54.9% (active),19.4% (inactive),-53.2% (active)
COc1cc2nc(-c3ccc(Cl)cc3)cc(OCCCN3CCOCC3)c2cc1OC,43.8% (inactive),10.3% (inactive),64.9% (inactive),27.2% (inactive),28.7% (inactive),63.2% (inactive),-39% (active),64.1% (inactive),1.42% (active),-37.9% (active)
Cn1ccnc1C(=O)/C=C/c1ccc(CC(=O)Nc2ccc(F)cc2)cc1,-15.6% (active),5.72% (active),90.4% (inactive),30.1% (inactive),35.6% (inactive),10% (inactive),37.1% (inactive),2.33% (active),85.3% (inactive),81.1% (inactive)
O=C(CCN1CCCC1)Nc1ccc2c(Nc3ccc(Br)cc3)c3ccccc3nc2c1,-70.8% (active),-43.1% (active),-86.2% (active),-49.4% (active),47% (inactive),-7.83% (active),46.3% (inactive),-67.9% (active),-48.4% (active),-75% (active)
C/C(=N\NC(=O)CSc1nc2ccccc2c(=O)n1Cc1ccc(S(N)(=O)=O)cc1)c1ccc(F)cc1,111% (inactive),103% (inactive),106% (inactive),101% (inactive),109% (inactive),98.8% (inactive),102% (inactive),104% (inactive),107% (inactive),107% (inactive)
Cc1ccc(/C=C(/C#N)n2nnc3cccc(F)c32)cc1,-24.9% (active),6.48% (active),36.3% (inactive),-38.5% (active),-51.4% (active),21.2% (inactive),16.2% (inactive),-48.1% (active),52.8% (inactive),-13.6% (active)
CC(=O)c1ccc(NS(=O)(=O)c2cccc(C(=O)Nc3ccc(Br)cc3)c2)cc1,94.6% [25 µM] (inactive),44.4% [25 µM] (inactive),56.2% [25 µM] (inactive),94.1% [25 µM] (inactive),61.7% [25 µM] (inactive),60.8% [25 µM] (inactive),23.8% [25 µM] (inactive),66.5% [25 µM] (inactive),44.6% [25 µM] (inactive),63.9% [25 µM] (inactive)
O=C(NCCc1ccccc1)Nc1ccc2cc3ccc(NC(=O)NCCc4ccccc4)cc3nc2c1,29.2% (inactive),1.41% (active),-13.8% (active),-17.5% (active),-21.5% (active),-54.2% (active),0.203% (active),-61.7% (active),85.6% (inactive),33.8% (inactive)
CC1(C)CC(O)CCCCCCOc2c(CN)cccc2NC(=O)c2nc(cnc2N)-c2ccc(cc2)S1(=O)=O (stereo not given),15.1% (inactive),-26.3% (active),-71.5% (active),39.8% (inactive),19.6% (inactive),26.1% (inactive),21.3% (inactive),-60.5% (active),21.9% (inactive),-72.7% (active)
CC(C)N1C(=O)/C(=C2\SC(=S)N(C(C)C)C2=O)SC1=S,93.6% (inactive),93% (inactive),82.6% (inactive),81% (inactive),104% (inactive),94.5% (inactive),101% (inactive),85.1% (inactive),95.8% (inactive),95% (inactive)
Cc1cccc(NC(=O)Nc2ccc(-c3ccc4c(c3)NC(=O)/C4=C\c3ccc[nH]3)cc2)c1,96.4% (inactive),82.8% (inactive),105% (inactive),93% (inactive),102% (inactive),95.2% (inactive),66.1% (inactive),62.7% (inactive),102% (inactive),84.9% (inactive)
COc1cc2c(=O)n(CCN)c3c4cc5c(cc4ccc3c2cc1OC)OCO5,-83.2% (active),-55% (active),-72.3% (active),-81.7% (active),-76.8% (active),-59.6% (active),25% (inactive),-75.9% (active),33.8% (inactive),-50.8% (active)
O=C(C1CCC1)N1N=C(c2ccc(-n3ccc(C(F)(F)F)n3)cc2)CC1c1ccc[nH]1 (stereo not given),103% (inactive),77.4% (inactive),98.6% (inactive),83.1% (inactive),115% (inactive),102% (inactive),95% (inactive),98% (inactive),92.2% (inactive),93.2% (inactive)
CC(Sc1nc2ccccc2c(=O)n1CCc1ccc(S(N)(=O)=O)cc1)C(=O)Nc1ccc(Cl)cc1 (stereo not given),99.4% (inactive),60.4% (inactive),89.7% (inactive),82.6% (inactive),72.4% (inactive),74.7% (inactive),83.8% (inactive),90.8% (inactive),90.2% (inactive),105% (inactive)
C#CCNC(=O)c1cccc2c1cc(C)n2-c1nc2c(c(NCc3ccccc3)n1)CCCC2,5.22% (active),6.56% (active),-59% (active),-69.7% (active),-68.1% (active),-23.6% (active),-68.2% (active),-23.4% (active),-30.5% (active),-39.2% (active)
